According to the supplement of paper PMC12494721:
Counter-ions that a name gives are not always drawn.

How the values were obtained:
Conditions in all cases: incubation time: 27 h, anaerobic, 37 °C;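 for the amine columns active = adjusted P below 0.05 in both replicates with a change the same way and a mean fold change under 0.8 or over 1.25; inactive = the rest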
[1] = tested on: Clostridium sporogenes DSM 1664; experiment: growth (OD595) fold change vs plate DMSO controls (fold change (ratio)); higher = more growth
Procedure, shortened: (§1)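 Shaken 96-well cultures in mGAM, grown anaerobically for 27 h at 37 °C, were read at 595 nm. OD came from blank-subtracted readings, corrected for background with 20 µM compound solutions in water and scaled by a calibration factor of 5. Growth is the fold change versus the plate's median DMSO control. Values average 2 biological replicates, and any fold change above 1.5 is NA.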

Escherichia coli IAI1 [2] = experiment: as above
Procedure, shortened: as §1

[3] = tested on: Klebsiella aerogenes DSM 30053; experiment: as above
Procedure, shortened: as §1

[4] = tested on: Ruminococcus gnavus DSM 108212; experiment: as above
Procedure, shortened: as §1

[5] = tested on: Klebsiella aerogenes DSM 30053; experiment: fold change of Histamine concentration vs plate DMSO controls (fold change (ratio)); higher = more amine produced, active = hit call of the paper (significant change in both replicates, either direction)
Procedure, shortened: (§2)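 Using LC–triple-quadrupole MS with dynamic MRM, amines were quantified against external calibration curves and corrected for drift within each batch. Samples were whole anaerobic mGAM cultures of four gut strains, grown 27 h at 37 °C from OD 0.1 before 1:1 dilution, extracted with cold acetonitrile/methanol containing 0.1% formic acid and centrifuged. Compounds were present at 20 µM final (sweeteners at 50 µM final). The numbers are fold changes versus plate DMSO controls, each the mean of 2 biological replicates.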

[6] = tested on: Clostridium sporogenes DSM 1664; experiment: fold change of Tryptamine concentration vs plate DMSO controls (fold change (ratio)); higher = more amine produced, active = hit call of the paper (significant change in both replicates, either direction)
Procedure, shortened: as §2

[7] = tested on: Ruminococcus gnavus DSM 108212; experiment: as above
Procedure, shortened: as §2

Escherichia coli IAI1 [8] = experiment: fold change of Putrescine concentration vs plate DMSO controls (fold change (ratio)); higher = more amine produced, active = hit call of the paper (significant change in both replicates, either direction)
Procedure, shortened: as §2

[9] = tested on: Klebsiella aerogenes DSM 30053; experiment: as above
Procedure, shortened: as §2

Escherichia coli IAI1 [10] = experiment: fold change of Cadaverine concentration vs plate DMSO controls (fold change (ratio)); higher = more amine produced, active = hit call of the paper (significant change in both replicates, either direction)
Procedure, shortened: as §2

[11] = tested on: Klebsiella aerogenes DSM 30053; experiment: as above
Procedure, shortened: as §2

[12] = tested on: Ruminococcus gnavus DSM 108212; experiment: fold change of 2-Phenylethylamine concentration vs plate DMSO controls (fold change (ratio)); higher = more amine produced, active = hit call of the paper (significant change in both replicates, either direction)
Procedure, shortened: as §2

Row | Structure (SMILES) | growth [1] | growth (Escherichia coli IAI1 [2]) | growth [3] | growth [4] | fold change of Histamine concentration [5] | fold change of Tryptamine concentration [6] | fold change of Tryptamine concentration [7] | fold change of Putrescine concentration (Escherichia coli IAI1 [8]) | fold change of Putrescine concentration [9] | fold change of Cadaverine concentration (Escherichia coli IAI1 [10]) | fold change of Cadaverine concentration [11] | fold change of 2-Phenylethylamine concentration [12]
1 | O=[N+]([O-])c1ccc2c(c1)Cc1ccccc1-2 [2-Nitrofluorene] (20 µM) | 0.873 | 0.978 | 0.973 | 0.994 | 0.997 (inactive) | 1 (inactive) | 1.04 (inactive) | 0.97 (inactive) | 1 (inactive) | 1.04 (inactive) | 0.995 (inactive) | 1.02 (inactive)
2 | CCCc1ncc(C[n+]2ccccc2C)c(N)n1 [Amprolium hydrochloride] (20 µM) | 1.01 | 0.954 | 0.982 | 0.95 | 1.01 (inactive) | 1 (inactive) | 1.11 (inactive) | 0.995 (inactive) | 0.941 (inactive) | 0.936 (inactive) | 1.03 (inactive) | 1.15 (inactive)
3 | COc1ccccc1OCC(O)COC(N)=O (stereo not given) [Methocarbamol] (20 µM) | 1.03 | 1 | 1.03 | 1.12 | 1.06 (inactive) | 1.02 (inactive) | 0.963 (inactive) | 0.998 (inactive) | 1.01 (inactive) | 0.986 (inactive) | 0.987 (inactive) | 0.95 (inactive)
4 | N=C(NCCCCCCNC(=N)NC(=N)Nc1ccc(Cl)cc1)NC(=N)Nc1ccc(Cl)cc1 [Chlorhexidine] (20 µM) | 0.00305 | 0.885 | 0.782 | 0.0252 | 0.936 (inactive) | 0.032 (active) | 0.0867 (active) | 0.641 (inactive) | 0.783 (inactive) | 1.98 (active) | 1 (inactive) | 0.0518 (active)
5 | CCn1cc(C(=O)O)c(=O)c2cnc(N3CCNCC3)nc21 [Pipemidic acid] (20 µM) | 0.963 | 0 | 0.465 | 1.01 | 0.949 (inactive) | 1.01 (inactive) | 0.93 (inactive) | 0.313 (active) | 1.06 (inactive) | 1.81 (active) | 1.01 (inactive) | 0.934 (inactive)
6 | CC(=O)OCC(=O)[C@@]12OC3(CCCC3)O[C@@H]1C[C@H]1[C@@H]3CCC4=CC(=O)C=C[C@]4(C)[C@@]3(F)[C@@H](O)C[C@@]12C [Amcinonide] (20 µM) | 1.12 | 1.02 | 1.02 | 1.19 | 1.04 (inactive) | 0.964 (inactive) | 1.05 (inactive) | 1.02 (inactive) | 0.999 (inactive) | 1.04 (inactive) | 0.997 (inactive) | 1.07 (inactive)
7 | CC(=O)OC[C@H]1O[C@@H](n2ncc(=O)[nH]c2=O)[C@H](OC(C)=O)[C@@H]1OC(C)=O [Azaribine] (20 µM) | 1.22 | 1.01 | 1 | 1.18 | 0.978 (inactive) | 0.997 (inactive) | 0.988 (inactive) | 1.05 (inactive) | 1.04 (inactive) | 0.944 (inactive) | 1.02 (inactive) | 0.96 (inactive)
8 | CC1(C)S[C@@H]2[C@H](NC(=O)[C@H](NC(=O)N3CCNC3=O)c3ccccc3)C(=O)N2[C@H]1C(=O)O [Azlocillin sodium salt] (20 µM) | 0 | 0.726 | 1.16 | 0 | 0.875 (inactive) | 0.0279 (active) | 0.0374 (active) | 0.965 (inactive) | 1.07 (inactive) | 1.87 (active) | 1.02 (inactive) | 0.0385 (active)
9 | O=C1CCc2ccc(OCCCCN3CCN(c4cccc(Cl)c4Cl)CC3)cc2N1 [Aripiprazole] (20 µM) | 1.06 | 1.03 | 0.979 | 1.07 | 1.16 (inactive) | 0.955 (inactive) | 0.781 (active) | 1.03 (inactive) | 1.01 (inactive) | 1.11 (inactive) | 0.976 (inactive) | 0.811 (inactive)
10 | CCCOC(=O)NCCCN(C)C (20 µM) | 1.08 | 0.981 | 0.968 | 1.17 | 1.06 (inactive) | 1.05 (inactive) | 1.09 (inactive) | 0.952 (inactive) | 0.821 (inactive) | 0.93 (inactive) | 1.05 (inactive) | 1.22 (inactive)
11 | CCOC(=O)N1CCC(=C2c3ccc(Cl)cc3CCc3cccnc32)CC1 [Loratadine] (20 µM) | 1.04 | 1.01 | 1.04 | 0.87 | 0.98 (inactive) | 1.18 (inactive) | 0.864 (inactive) | 1.02 (inactive) | 0.999 (inactive) | 1.05 (inactive) | 1 (inactive) | 0.808 (inactive)
12 | CN(C)c1nc(N(C)C)nc(N(C)C)n1 [Altretamine] (20 µM) | 0.899 | 1.05 | 0.993 | 0.972 | 1.08 (inactive) | 0.977 (inactive) | 1.06 (inactive) | 1.15 (inactive) | 1.04 (inactive) | 1.01 (inactive) | 1 (inactive) | 1.07 (inactive)
13 | COc1cccc(OC)c1C(=O)N[C@@H]1C(=O)N2[C@@H]1SC(C)(C)[C@@H]2C(=O)O [Methicillin sodium] (20 µM) | 0.569 | 1.14 | 0.978 | – | 1.05 (inactive) | 0.196 (active) | 0.608 (active) | 1.24 (inactive) | 1 (inactive) | 0.875 (inactive) | 0.969 (inactive) | 0.721 (inactive)
14 | C#C[C@]1(O)CC[C@H]2[C@@H]3CCC4=CCCC[C@@H]4[C@H]3CC[C@@]21C [Lynestrenol] (20 µM) | 0.94 | 1.17 | 1.02 | – | 1.06 (inactive) | 0.947 (inactive) | 0.985 (inactive) | 1.13 (inactive) | 1.02 (inactive) | 0.997 (inactive) | 0.989 (inactive) | 1.01 (inactive)
15 | Nc1nc2[nH]cc(CCc3ccc(C(=O)N[C@@H](CCC(=O)O)C(=O)O)cc3)c2c(=O)[nH]1 [Pemetrexed disodium] (20 µM) | 1.11 | 1.25 | 0.529 | – | 0.471 (inactive) | 1.04 (inactive) | 0.788 (inactive) | 1.07 (inactive) | 0.577 (inactive) | 0.876 (inactive) | 0.663 (inactive) | 0.811 (inactive)
16 | CC/C(=C(\c1ccccc1)c1ccc(OCCN(C)C)cc1)c1ccccc1 [Tamoxifen citrate] (20 µM) | 1.11 | 1.06 | 1.02 | – | 0.918 (inactive) | 0.977 (inactive) | 0.657 (active) | 1.06 (inactive) | 0.989 (inactive) | 1.05 (inactive) | 1 (inactive) | 0.738 (inactive)
17 | NC(=O)c1cc[n+](CC2=C(C(=O)O)N3C(=O)[C@@H](NC(=O)C(c4ccccc4)S(=O)(=O)[O-])[C@H]3SC2)cc1 (stereo not given in full) [Cefsulodin Sodium Salt Hydrate] (20 µM) | 0.555 | 1.04 | 1.02 | – | 1.03 (inactive) | 0.838 (inactive) | 0.779 (inactive) | 1.06 (inactive) | 0.997 (inactive) | 1.1 (inactive) | 0.992 (inactive) | 0.836 (inactive)
18 | CC12CC3CC(C)(C1)CC(N)(C3)C2 [Memantine hydrochloride] (20 µM) | 1.01 | 0.987 | 1 | 0.997 | 0.989 (inactive) | 1.03 (inactive) | 1.09 (inactive) | 0.984 (inactive) | 0.984 (inactive) | 0.995 (inactive) | 0.992 (inactive) | 1.13 (inactive)
19 | C[C@@H]1CN(c2c(F)c(N)c3c(=O)c(C(=O)O)cn(C4CC4)c3c2F)C[C@H](C)N1 [Sparfloxacin] (20 µM) | 0.0221 | 0.0499 | 0.286 | – | 0.286 (active) | 0.0593 (active) | 0.763 (active) | 0.942 (inactive) | 1.16 (inactive) | 0.264 (active) | 0.973 (inactive) | 0.829 (inactive)
20 | COc1ccc(C(Cl)=C(c2ccc(OC)cc2)c2ccc(OC)cc2)cc1 [Chlorotrianisene] (20 µM) | 1.07 | 0.924 | 0.946 | – | 0.94 (inactive) | 0.978 (inactive) | 1.06 (inactive) | 1.01 (inactive) | 0.998 (inactive) | 1 (inactive) | 1 (inactive) | 1.07 (inactive)
21 | OC(CCN1CCCCC1)(c1ccccc1)c1ccccc1 [Pridinol methanesulfonate salt] (20 µM) | 1.18 | 0.97 | 0.996 | 1.02 | 1.05 (inactive) | 1.03 (inactive) | 1.05 (inactive) | 1.21 (inactive) | 0.996 (inactive) | 0.368 (active) | 0.997 (inactive) | 1.04 (inactive)
22 | C[C@H](CCC(=O)O)[C@H]1CC[C@H]2[C@@H]3CC[C@@H]4C[C@H](O)CC[C@]4(C)[C@H]3CC[C@]12C [Lithocholic acid] (20 µM) | 1.13 | 1.01 | 1.19 | 0.903 | 0.9 (inactive) | 1.03 (inactive) | 1.05 (inactive) | 1.06 (inactive) | 0.999 (inactive) | 0.975 (inactive) | 1.03 (inactive) | 1.09 (inactive)
23 | O=C(O)Cc1sc(-c2ccccc2)nc1-c1ccc(Cl)cc1 [Fentiazac] (20 µM) | 1.09 | 1.06 | 1.06 | 0.808 | 0.945 (inactive) | 0.999 (inactive) | 0.966 (inactive) | 1.04 (inactive) | 0.971 (inactive) | 0.966 (inactive) | 1.03 (inactive) | 1.06 (inactive)
24 | CC(C)/N=c1\cc2n(-c3ccc(Cl)cc3)c3ccccc3nc-2cc1Nc1ccc(Cl)cc1 [Clofazimine] (20 µM) | 0.239 | 1.03 | 1.04 | – | 0.999 (inactive) | 0.0321 (active) | 0.637 (active) | 1.04 (inactive) | 1.04 (inactive) | 1 (inactive) | 1.03 (inactive) | 0.727 (active)
